From PubChem BioAssay AID720504 (National Center for Advancing Translational Sciences (NCATS), 2013)
The whole screen tested about 360,000 compounds, of which about 10,000 (2.8%) were called active. Roughly 4% stayed inconclusive and do not appear here. Many of the other results were omitted from the sample, so actives are more common in it than they were. Unmarked numbers belong to inactive results. Calls come from the whole dose curve; as a rule, active = well fitted inhibition curve with a large enough effect; inconclusive = small, poorly fitted or top-dose-only effect; inactive = flat fitted curve, though single readings scatter.
% is set by controls: 0 for no effect and ±100 for the full control effect; potency is the fitted concentration of half-maximal effect.
Note: nearly all actives have a fitted effect of over 65% in size.
Throughout, for max response, negative = inhibition: series mostly up to about 57 µM.

What follows are compounds tested against Serine/threonine-protein kinase PLK1 (Homo sapiens) (UniProt P53350) (assay: qHTS for Inhibitors of PLK1-PDB (polo-like kinase 1 - polo-box domain): Primary Screen). Settings: Plk1 PBD binding of FITC phosphopeptide, fluorescence polarization.
Sequence of Serine/threonine-protein kinase PLK1 (Homo sapiens) (P53350 whole entry, looked up, the tested form may be a part): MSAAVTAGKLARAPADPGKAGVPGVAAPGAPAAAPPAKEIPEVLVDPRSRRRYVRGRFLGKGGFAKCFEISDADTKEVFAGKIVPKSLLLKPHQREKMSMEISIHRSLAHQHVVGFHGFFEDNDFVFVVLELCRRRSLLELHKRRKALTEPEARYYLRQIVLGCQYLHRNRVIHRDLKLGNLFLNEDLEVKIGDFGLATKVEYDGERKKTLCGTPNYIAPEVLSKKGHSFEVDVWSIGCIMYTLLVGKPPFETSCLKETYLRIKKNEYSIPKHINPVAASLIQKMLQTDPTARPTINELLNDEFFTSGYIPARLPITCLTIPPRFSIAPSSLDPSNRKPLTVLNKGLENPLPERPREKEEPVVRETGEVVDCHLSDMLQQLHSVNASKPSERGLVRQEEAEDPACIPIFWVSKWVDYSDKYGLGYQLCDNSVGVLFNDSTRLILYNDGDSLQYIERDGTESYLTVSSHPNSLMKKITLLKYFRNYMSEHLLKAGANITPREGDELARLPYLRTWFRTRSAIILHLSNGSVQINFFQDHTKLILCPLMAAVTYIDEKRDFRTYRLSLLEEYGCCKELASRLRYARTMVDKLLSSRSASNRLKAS
COc1ccc(-n2c(-c3ccc(Cl)cc3)n[nH]c2=S)c(OC)c1 was tested, and the max response, negative = inhibition was -18.3%.
COc1ccc(/C=C(\C#N)C(=O)OCC(=O)N(C)C2CCS(=O)(=O)C2)cc1 (stereo unspecified) was tested, and the max response, negative = inhibition was -10.5%.
Work on O=S1(=O)CC(N2CCSCC2)CN1Cc1cn(Cc2cccc(Cl)c2)nn1 (stereo unspecified) yielded a max response, negative = inhibition of 1.2%.
In the case of Cc1cc2c3ccccc3[nH]c(=O)n2n1, the max response, negative = inhibition is reported as -0.899%.
Work on COc1ccc(Cc2n[nH]c(=S)n2NC(=O)Nc2ccc(C)cc2)cc1 yielded a max response, negative = inhibition of -9.65%.
CN(Cc1ccccc1)C(=O)[C@@H]1CCCN1C(=O)[C@@H]1CCCN1C(=O)c1c(F)cccc1F gave a max response, negative = inhibition of -9.51%.
For COCCCn1c(C(=O)NC2CCCCC2)cc2c(=O)n3cccc(C)c3nc21, the max response, negative = inhibition was -6.64%.
Cn1c(CNC(=O)c2ccco2)nnc1SCC(=O)N1CCN(c2ccccc2)CC1 showed a max response, negative = inhibition of -4.04%.
Cc1cccc(C)c1NC(=O)CN1CCN(c2ccc(F)cc2)CC1 showed a max response, negative = inhibition of -2.75%.
COc1ccc(Nc2nc(-c3cccnc3)nc3ccccc23)cn1 was tested, and the Potency was 21.2 µM (active).
For COCCCNC(=O)Cn1c(=O)n(Cc2ccccc2Cl)c(=O)c2cc(OC)c(OC)cc21, the Potency was 29.9 µM (active).
With O=C(/C=C/c1ccccc1Cl)Nc1ccc(S(=O)(=O)Nc2ncccn2)cc1 the max response, negative = inhibition was -7.83%.
In the case of CC(C)n1ncc2c(C(=O)N3CCN(Cc4cccs4)CC3)cc(C3CC3)nc21, the max response, negative = inhibition is reported as -8.38%.
CCn1c(=S)sc2c(=O)n(CC(=O)Nc3cccc(Br)c3)c(C)nc21 was tested, and the max response, negative = inhibition was 5.75%.
With CN(C)c1cc(-c2ccc(F)cc2)oc(=O)c1Cl the max response, negative = inhibition was -4.6%.
Work on CN(C)c1ccc(-c2nnc(-c3cccnc3)o2)cc1 yielded a max response, negative = inhibition of 3.15%.
CCCNC(=S)N1CCC(NC(=O)c2ccc(OC)cc2)CC1 showed a max response, negative = inhibition of -7.7%.
In the case of CC(=O)NN=C(C)c1ccc(NC(=O)C2CC2)cc1, the max response, negative = inhibition is reported as -11.2%.
Compound O=C(NCc1ccccc1)C1c2ccccc2OCC(=O)N1CCCN1CCOCC1 (stereo unspecified) has a max response, negative = inhibition of -0.492%.
N#CC1(Nc2ccc3c4c(cccc24)CC3)CCCCC1 showed a max response, negative = inhibition of -12.6%.
With COc1ccccc1CNc1nc(Nc2ccccc2Cl)c2sccc2n1 the max response, negative = inhibition was 5.05%.
With Cc1nn(-c2ccc(F)cc2)c(Cl)c1/C=C(/CCC(=O)O)c1nc2ccccc2s1 the Potency was 59.7 µM (active).
OCC1OC(n2cnc3c(N4CCCC4)ncnc32)C(O)C1O (stereo unspecified) gave a max response, negative = inhibition of -0.393%.
Compound C[C@@H]1CN([C@H](C)CO)C(=O)CCCn2cc(nn2)CO[C@H]1CN(C)S(=O)(=O)c1ccc(Oc2ccccc2)nc1 has a max response, negative = inhibition of -19.7%.
In the case of CC(C)(C)C1CCC(=O)N2CCC[C@]2(c2ccccc2)C1 (stereo partly specified), the max response, negative = inhibition is reported as -8.62%.
For COc1ccc2oc(=O)cc(-c3cc4ccccc4o3)c2c1, the Potency was 26.7 µM (active).
For Cc1cc(Br)ccc1SCC(=O)OCC(=O)NCc1ccc2c(c1)OCO2, the Potency was 29.9 µM (active).
Cc1ccc(S(=O)(=O)NN=C2CC(C)(C)CC(=O)C2(C)C)cc1 was tested, and the max response, negative = inhibition was -5.23%.
Work on COc1ccc(NC(=O)C[C@H]2C(=O)N(CCc3ccccc3)C[C@@H]2C)cc1 yielded a max response, negative = inhibition of -7.3%.
In the case of N#Cc1ccc(-c2ccc3nccn3c2)cc1, the max response, negative = inhibition is reported as -5.23%.
With O=S1(=O)CCN(C2CCCCCCCCCCC2)CC1 the max response, negative = inhibition was -0.289%.
For CN(C)S(=O)(=O)c1cccc(-c2nn(-c3ccccc3)cc2/C=C2\SC(=S)N(CC(=O)O)C2=O)c1, the Potency was 26.7 µM (active).
COc1ccc(Cl)cc1NC(=O)CCS(=O)(=O)c1cc2c(cc1C)NC(=O)CO2 was tested, and the max response, negative = inhibition was -11.9%.
Compound CCN(CCN(C)C)C(=O)c1ccc2nc(C)c(N(C)C(=O)CCc3ccccc3)n2c1 has a max response, negative = inhibition of 2.39%.
Compound CCC(CC)C(C(=O)NC1CCCC1)N1CCN(c2cc(C)nc3ccccc23)CC1 (stereo unspecified) has a max response, negative = inhibition of -1.11%.
In the case of CCC(Oc1ccccc1)C(=O)NCc1cccnc1 (stereo unspecified), the Potency is reported as 18.9 µM (active).
O=C(CSc1nnnn1C1CCCC1)N1CCCCC1 showed a max response, negative = inhibition of -1.23%.
CC1(Cc2cccc(C#N)c2)C(=O)Nc2ccc(-c3cccc(C(F)(F)F)c3)cc21 (stereo unspecified) gave a max response, negative = inhibition of -6.86%.
Compound CC1(C(=O)Nc2cccnc2)Cc2c(-c3ccccc3)ccnc2O1 (stereo unspecified) has a max response, negative = inhibition of -6.2%.
For COc1ccccc1C(=O)NC(=S)Nc1ccc(N2CCOCC2)cc1, the Potency was 26.7 µM (active).
Work on Cc1cc2c(cc1C)N1C(=O)c3cc4ccccc4cc3NC(=O)C1C(=O)N2 (stereo unspecified) yielded a max response, negative = inhibition of -4.16%.
In the case of Cc1cccc(C)c1NC(=O)C1CCCN1C(=O)OC(C)(C)C (stereo unspecified), the Potency is reported as 23.8 µM (active).
Work on O=C(NCc1cccs1)c1ccc(Br)o1 yielded a max response, negative = inhibition of -4.89%.
For Cc1ccc(-c2ccc(C3=CC(=O)CC(C)(C)C3=O)cc2)cc1, the max response, negative = inhibition was -0.955%.
Cc1nccn1-c1ccc(NC(=O)[C@H]2O[C@@H](n3cnc4c(N)ncnc43)[C@H](O)[C@@H]2O)cc1 showed a max response, negative = inhibition of -3.34%.
Compound CC1CCN(C(=O)c2ccc3c(c2)NC(=O)CN3)CC1 has a max response, negative = inhibition of 62.7%.
O=C(O)c1cccc(S(=O)(=O)Nc2ccc(O)cc2Sc2nc3ccccc3s2)c1 was tested, and the Potency was 13.4 µM (active).
CC(=O)Nc1cccc(Nc2ccc(C#N)cc2)c1 was tested, and the max response, negative = inhibition was 0.998%.
Compound CCOC(=O)NNC(=O)c1ccc(Cl)cc1 has a max response, negative = inhibition of -5.54%.
With Cc1cc(NC(=O)c2ccccc2C)no1 the max response, negative = inhibition was -3.17%.
Work on O=C(CSC1=NCCS1)Nc1nc(-c2ccccc2)cs1 yielded a max response, negative = inhibition of -11.4%.
For Cc1nonc1C(=O)N/N=C/c1ccc(O)cc1, the max response, negative = inhibition was -1.21%.
O=C(NNc1cc(Cl)ccc1Cl)c1cccnc1Cl was tested, and the max response, negative = inhibition was 7.67%.
Work on COc1cc(F)ccc1-c1cc(C(=O)NCC2CCCCC2)[nH]n1 yielded a max response, negative = inhibition of 1.4%.
Work on Cc1sc(NC(=O)c2ccc3ncsc3c2)c(C(N)=O)c1C yielded a max response, negative = inhibition of -11%.
For C#CCN1C(=O)C(O)(CC(=O)c2cc(OC)ccc2OC)c2ccccc21 (stereo unspecified), the max response, negative = inhibition was -9.34%.
In the case of O=C(Nn1cnnc1)c1ccc([N+](=O)[O-])cc1, the max response, negative = inhibition is reported as -3.8%.
OCC[C@H]1C[C@@H](O)[C@H](O)[C@]2(OCCCc3ccccc32)O1 showed a max response, negative = inhibition of -6.7%.
Compound COc1ccc(-c2nnc(SCC(=O)Nc3cccnc3Cl)n2C)cc1 has a max response, negative = inhibition of -2.41%.
With COc1ccc(OC)c(CNC(=O)Cn2nc(C)c3c(C)n(-c4ccc(C)cc4)nc3c2=O)c1 the Potency was 26.7 µM (active).
Compound O=C(c1ccco1)N1CCN(C(=O)C2CC(c3ccc(Cl)c(Cl)c3)=NO2)CC1 (stereo unspecified) has a max response, negative = inhibition of -17%.
With N#CC1=C(N)Oc2[nH]c(=S)[nH]c(=O)c2C12C(=O)Nc1ccccc12 (stereo unspecified) the Potency was 2.67 µM (active).
In the case of CCCCn1nnnc1C(c1ccccc1)N1CCN(c2ccccc2OC)CC1 (stereo unspecified), the max response, negative = inhibition is reported as -14.9%.
CCc1nc2ccc(C(=O)Nc3cccc(OC)c3)cn2c1N(CCC(C)C)CCN(C)C gave a max response, negative = inhibition of 0.24%.
In the case of CC1CCN(S(=O)(=O)c2ccc(S(=O)(=O)NCc3cccnc3)cc2)CC1, the max response, negative = inhibition is reported as -9.09%.
For CCC(=O)NC(=S)Nc1ccc(NC(=O)c2ccco2)c(Cl)c1, the Potency was 29.9 µM (active).
Work on Cc1[nH]c2ccccc2c1C(=O)CN1CCCC(C)C1 (stereo unspecified) yielded a max response, negative = inhibition of -2.14%.
With CCOC(=O)N1CCN(C(c2cccnc2)c2ccc3cccnc3c2O)CC1 (stereo unspecified) the Potency was 5.97 µM (active).
With O=C(NCc1ccccn1)[C@@H]1CCCN1C(=O)[C@@H]1CCCN1C(=O)c1ccccc1 the max response, negative = inhibition was -3.01%.
In the case of CC(=O)Nc1ccc(CN2CCN(Cc3ccc(F)c(F)c3)C(CCO)C2)cc1 (stereo unspecified), the Potency is reported as 18.9 µM (active).
O=C(Nc1ccccc1-c1ccccc1)c1cccs1 was tested, and the Potency was 4.23 µM (active).
CC(C(=O)O)N1C(=O)c2cccc3cccc1c23 (stereo unspecified) showed a max response, negative = inhibition of -10.8%.
With CCOc1cc(C(=S)N2CCOCC2)ccc1O the Potency was 7.52 µM (active).
O=S(=O)(c1cccc(C(F)(F)F)c1)N1c2ccccc2-n2cccc2C1c1cccnc1 (stereo unspecified) showed a max response, negative = inhibition of 4.88%.
CC(Sc1nnc(COc2ccccc2)n1-c1ccccc1)C(=O)O (stereo unspecified) gave a max response, negative = inhibition of -5.44%.
Compound Cc1ccc(S(=O)(=O)N2CCCCC2)cc1NC(=O)CCNC(=O)c1ccccc1Cl has a max response, negative = inhibition of -0.377%.
Work on CC1(C(=O)NS(=O)(=O)c2cccc(F)c2)CCN1C(=O)c1cccc2ccccc12 (stereo unspecified) yielded a max response, negative = inhibition of -0.565%.
CCc1nc2c(OCCc3cccc(OC)c3)cccn2c1N(C)C(=O)c1ccc(C)cc1 gave a max response, negative = inhibition of -4.74%.
For C[C@@H]1CN([C@H](C)CO)S(=O)(=O)c2ccc(C#CC3CCCCC3)cc2O[C@H]1CN(C)C(=O)Cc1ccncc1, the max response, negative = inhibition was 8.88%.
In the case of Cc1ccc(C(=O)c2c(NC(=O)c3ccccc3)sc(C)c2C)cc1, the Potency is reported as 11.9 µM (active).
CCn1c(COc2c(C)cccc2C)nnc1SCc1nc2ccccc2c(=O)[nH]1 gave a max response, negative = inhibition of -11.4%.
